Bioassay records (PubChem)
KCNQ2 pot = potentiators of rat KCNQ2 potassium channel; CHO-K1 KCNQ2, FluxOR thallium flux fluorescence; hits give high values; hit rate 0.54% among 310,000; B-score at 10 µM; Potassium voltage-gated channel subfamily KQT member 2 (Rattus norvegicus), O88943;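 active = fluorescence ratio B-score at least 3 SD of library B-scores, with initial fluorescence B-score within 3 of them, cut at about 5.3 in these data; same plate scores as AID 2156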;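 also: B-score of peak minus minimum over baseline fluorescence ratio after K+ and Tl+ stimulus; positive B-score means potentiation of KCNQ2 with more thallium influx and brighter signal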
Target sequence (O88943 whole entry, looked up): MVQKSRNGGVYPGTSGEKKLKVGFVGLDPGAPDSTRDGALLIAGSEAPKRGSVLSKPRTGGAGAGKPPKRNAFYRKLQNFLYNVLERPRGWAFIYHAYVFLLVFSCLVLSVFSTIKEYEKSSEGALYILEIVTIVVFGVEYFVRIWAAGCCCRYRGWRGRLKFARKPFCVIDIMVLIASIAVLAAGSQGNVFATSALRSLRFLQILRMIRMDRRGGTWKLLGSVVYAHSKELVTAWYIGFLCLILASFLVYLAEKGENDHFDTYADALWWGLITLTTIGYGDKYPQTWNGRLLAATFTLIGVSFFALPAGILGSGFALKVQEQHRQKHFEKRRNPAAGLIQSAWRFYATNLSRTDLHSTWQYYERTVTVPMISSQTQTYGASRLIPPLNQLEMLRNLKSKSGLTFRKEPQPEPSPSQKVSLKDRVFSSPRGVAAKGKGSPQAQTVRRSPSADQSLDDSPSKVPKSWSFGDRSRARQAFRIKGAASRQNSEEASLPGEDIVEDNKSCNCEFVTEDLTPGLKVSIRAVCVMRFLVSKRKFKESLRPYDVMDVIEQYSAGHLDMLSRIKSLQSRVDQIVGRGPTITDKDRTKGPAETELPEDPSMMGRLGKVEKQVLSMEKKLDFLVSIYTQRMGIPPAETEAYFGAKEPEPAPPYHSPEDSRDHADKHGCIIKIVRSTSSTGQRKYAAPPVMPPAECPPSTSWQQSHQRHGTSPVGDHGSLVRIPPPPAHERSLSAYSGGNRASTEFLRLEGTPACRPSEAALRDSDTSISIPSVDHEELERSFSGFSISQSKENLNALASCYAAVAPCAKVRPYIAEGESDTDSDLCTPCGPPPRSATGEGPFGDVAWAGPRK
KCNQ2 inh = rat KCNQ2 potassium channel inhibitors, primary screen, cell-based, CHO-K1, FluxOR thallium flux, B-score; B-score at 10 µM; hit rate 1.1% among 310,000; 20 min; hits give low values; AID 2156, 2009; Potassium voltage-gated channel subfamily KQT member 2 (Rattus norvegicus), O88943;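 active = fluorescence ratio B-score at most minus 3 library SDs, with starting brightness B-score within 2 library SDs, cut at about -5.5 in these data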
Each line names hits and unclear results; the compound was inactive in the other large screens. Most compounds without a hit are left out; they make up all but 1.6% or so of the library.

O=C(O)c1[nH]c2ccccc2c1CC(=O)N1CCN(c2ccccc2)CC1	none (no result: KCNQ2 pot)
C=CCc1ccc(OCCCNC2CCCC2)c(OC)c1	none (no result: KCNQ2 pot)
O=C(Nc1ccccc1Cl)c1cc2ccccc2o/c1=N\O	KCNQ2 inh -5.56
CNC(=S)N/N=C(\C)c1ccc(C)c(C)c1	none (no result: KCNQ2 pot)
COc1ccc2ccccc2c1-c1sc(Nc2ccccc2)n[n+]1-c1ccc(F)cc1	none (no result: KCNQ2 pot)
CC(=O)NNc1nc2ccccc2s1	none
O=C(Nc1ccccn1)c1cc(-c2cccc(Cl)c2)nc2ccccc12	KCNQ2 inh -5.6
CCOC(=O)c1c(NC(=S)Nc2ccccc2)sc2c1CC(C)(C)SC2	none (no result: KCNQ2 pot)
CCc1ccc(NC(=O)c2cccc(C(=O)Nc3ccc(CC)cc3)n2)cc1	none
Oc1cccc2cc3cccc(O)c3c(O)c12	none
CCN(CC)c1ccc(C(=O)OCC(=O)Nc2ccccc2-c2ccccc2)cc1	KCNQ2 inh -6.5
O=C(Nc1cccc(Cl)c1N1CCCC1)c1cc2ccccc2o1	KCNQ2 inh -6.23
Cc1cccc(N2CCN(C(=S)NCCc3ccccc3)CC2)c1C	none (no result: KCNQ2 pot)
CCn1c(-c2cc(-c3ccc(C)cc3)nc3ccccc23)n[nH]c1=S	none (no result: KCNQ2 pot)
O=C(CSc1nnc(C2CCCCC2)n1-c1ccccc1)NCc1ccco1	KCNQ2 inh -5.6
OCCNc1nc(Nc2ccccc2)nc2ccccc12	none
OCC1OC(n2cnc3ccccc32)CC1O (stereo not given)	none
CC(C)(C)C1CCC(=NNC(=O)C(=O)NC2CCCCC2)CC1 (stereo not given)	none
Cc1cccc(-c2cc(C(=O)Nc3c(C)n(C)n(-c4ccccc4)c3=O)c3ccccc3n2)c1	KCNQ2 inh -5.9
Cc1ccc2c(c1)N(C(=O)CCC(=O)NCc1cccc(Cl)c1)CC(C)O2 (stereo not given)	KCNQ2 inh -5.69
Cc1ccc(C2CC2/C(=N/O)c2ccc(F)cc2)cc1 (stereo not given)	none
COCCn1c(-c2ccc(OC)cc2)cnc1N	none (no result: KCNQ2 pot)
COc1ccc(S(=O)(=O)Nc2cc3c4c(c2)CCN4C(=O)CC3)cc1	none (no result: KCNQ2 pot)
Cc1ccc(NCCC(=O)c2cccs2)cc1Cl	none (no result: KCNQ2 pot)
CCOC(=O)N1CCN(S(=O)(=O)N2CCCC(C(=O)NCCCN3CC(C)CC(C)C3)C2)CC1 (stereo not given)	none
CCc1ccc2c(c1)c(N=NC1=NC(=O)CS1)c(O)n2C	KCNQ2 pot 5.8
CCc1ccccc1NC(=O)CSc1nnc(-c2cc(C)[nH]n2)n1N	none
COc1ccc(C(=O)c2ccc(Cl)cc2)cc1	none
CCCCC1(Cc2ccc([N+](=O)[O-])cc2)C(=O)N(c2ccccc2)N(c2ccccc2)C1=O	KCNQ2 inh -5.97
C/C(CCc1ccc2c(c1)OCO2)=N\NC(=O)c1ccccc1Br	none
CN1CCN(C(=O)c2cc([N+](=O)[O-])cc([N+](=O)[O-])c2)CC1	none
C/C(=N\NC(=O)CNc1cccc(C(F)(F)F)c1)c1ccc(Br)cc1	none (no result: KCNQ2 pot)
COC(=O)c1ccc(C(=O)OC)c(NC(=O)COC(=O)C2CCC(C(C)(C)C)CC2)c1 (stereo not given)	KCNQ2 inh -5.9
CN(C)c1ccc(CNS(=O)(=O)c2ccc3c(c2)C(C)(C)C(=O)N3C)cc1	none
[O-][n+]1cccc2ncc3cscc3c21	none
O=C(Cn1c(=O)c2cccn2c2cccnc21)N1CCN(c2ccc(Cl)cc2)CC1	KCNQ2 inh -7.6
Cc1ccc(-c2nc3cnccn3c2Nc2ccc3c(c2)OCO3)cc1	none (no result: KCNQ2 pot)
CCOc1cc(C(=O)Nc2ccncc2)cc(OCC)c1OCC	none
CCN1CCN(Cc2c(C(=O)N/N=C(\C)c3ccc(Cl)c(Cl)c3)nnn2-c2nonc2N)CC1	none
O=C(C1CC1)N1N=C(c2ccccc2)CC1(O)C(F)(F)C(F)(F)F (stereo not given)	none
Cc1ccc(C(Sc2ccccc2)C(Cn2cncn2)C(=O)c2ccccc2)cc1 (stereo not given)	none
COc1ccc(NC(=O)NCc2cccnc2)c(OC)c1	none (no result: KCNQ2 pot)
CCc1noc(C)c1C(=O)N1CCSC1=Nc1cccc(Cl)c1C	none (no result: KCNQ2 pot)
O=[N+]([O-])c1ccc(Nc2ccccc2F)nc1	KCNQ2 pot 5.3
Cc1ccc(C)c2[nH]c(=O)c(C(c3nnnn3CCc3ccccc3)N3CCOCC3)cc12 (stereo not given)	KCNQ2 inh -6
O=C(c1ccc(C(F)(F)F)cc1)C1CCCN(C(=O)CCN2CCCO2)C1 (stereo not given)	none (no result: KCNQ2 pot)
O=C(COc1ccccc1)NNC(=O)COc1ccc([N+](=O)[O-])cc1	none
O=C(CCNc1ccc(Cc2ccncc2)cc1)c1cccc([N+](=O)[O-])c1	none (no result: KCNQ2 pot)
O=C(/C=C/c1ccccc1)N(c1ccccn1)C1CCCCC1	none (no result: KCNQ2 pot)
CN(c1cccc(NC(=O)CN(c2cccc(F)c2)S(C)(=O)=O)c1)S(C)(=O)=O	none
COc1ccc2c(c1)SCC/C2=C\CN1C(=O)CCC1=O	none
CN1C(=O)CSC1=NC12CC3CC(CC(C3)C1)C2	none (no result: KCNQ2 pot)
CC(=O)Oc1ccc2c3c(c(=O)oc2c1)CCCC3	none
COc1ccc(C(=O)N2CCN(CCCc3ccccc3)CC2)cc1OC	none (no result: KCNQ2 pot)
COCCNC(=O)CSC1=N/C(=C/c2ccc(Cl)c(Cl)c2)C(=O)N1c1ccccc1F	none (no result: KCNQ2 pot)
CC(C)OC(=O)CSc1nc2c(c(C3CC=CCC3)c1C#N)CCC2 (stereo not given)	KCNQ2 inh -5.97
CCOCCCn1c(C)nc2c(c1=O)c1nc3ccccc3nc1n2CCC1=CCCCC1	KCNQ2 inh -5.8
C=CCn1c(=O)c(C(=O)Nc2ccc(C)cc2)c(O)c2ccccc21	none (no result: KCNQ2 pot)
S=C(Nc1ccccc1)Nc1nccs1	KCNQ2 pot 6.5
CCC(C)(C)n1nnnc1C(c1cc2cc(C)ccc2[nH]c1=O)N1CCCc2ccccc21 (stereo not given)	KCNQ2 pot 33.7
CCO/C(C)=N/n1c2nc3ccccc3nc2c2c(=O)n(CC(C)C)c(C)nc21	KCNQ2 inh -5.6
COc1ccccc1CNC(=O)C(C)n1cccc1C(=O)c1ccccc1 (stereo not given)	KCNQ2 inh -5.7
COc1ccc(Br)cc1/C=C/C(=O)NC(=S)Nc1ccc(CN2CCOCC2)cc1	KCNQ2 inh -6.33
Cc1ccc(C(=O)N/N=C(/CC(=O)c2cccs2)C(F)(F)F)cc1	KCNQ2 pot 13
CC(C)c1nnc(NC(=O)CCC(=O)NC2CCCCCC2)s1	none
COc1ccc(C2CC(c3ccc4ccccc4c3OC(C)=O)=NN2C(C)=O)cc1 (stereo not given)	none (no result: KCNQ2 pot)
O=C(c1ccc2c(c1)OCO2)C1CCCN(Cc2cccc(C(F)(F)F)c2)C1 (stereo not given)	none (no result: KCNQ2 pot)
Cc1ccc(C)c2[nH]c(=O)c(C(c3nnnn3C3CCCC3)N3CCOCC3)cc12 (stereo not given)	KCNQ2 inh -6.1
CCN(c1ccc(OC)cc1)S(=O)(=O)N1CCCC(C(=O)NCc2cccc(C)c2)C1 (stereo not given)	KCNQ2 inh -6.4
CCN(Cc1ccccc1)C(c1ccc(Cl)cc1)c1nnnn1C(C)(C)C (stereo not given)	none (no result: KCNQ2 pot)
O=C(COc1ccccc1)NCC(c1ccco1)N1CCN(c2ccccc2F)CC1 (stereo not given)	KCNQ2 inh -7
Cc1ccc(S[C@@H](CCN2CC[C@H](C(C)(C)C)CCC2=O)c2ccccc2)cc1	KCNQ2 inh -5.8
COc1ccc(OCC(=O)Nn2c(-c3ccc(C)cc3)nc3ccccc3c2=O)cc1	none (no result: KCNQ2 pot)
C=CCN1C(=O)C(CC(=O)Nc2ccc(OCCC)cc2)N(CCCN2CCN(Cc3ccccc3)CC2)C1=S (stereo not given)	KCNQ2 inh -6.8
